Shown are actives, neighbours in structure and some others; about 1.8% of the full set was active somewhere.
INS-1E GSIS act = GLuc luminescence reporter in INS-1E cells, primary screen for activators of glucose-dependent secretion of insulin; AID 743287; activation, % at 16.6 µM; 370,000 tested, 0.61% active; INS-1E GLuc reporter insulin secretion, 2-3 h;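 active = lowest replicate activation of at least 40%, so every replicate reaches that level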
RAD52 anneal inh = inhibitors of human RAD52 DNA annealing. recombinant RAD52 DNA annealing, FRET fluorescence. inhibition, % at 18.7 µM. 360,000 tested, 0.46% active. AID 651710;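 active = every replicate showing at least 50% inhibition; inconclusive = mean inhibition at least 50% but not in every replicate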
RAD54 branch = inhibitors of human RAD54 branch migration; RAD54 Holliday junction branch migration, FAM/BHQ fluorescence; inhibition, % at 10.4 µM; 360,000 tested, 0.14% active;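 active = mean normalized replicate activity at least 40 and at least half of replicates scoring 40 or more; inconclusive = only one of the two criteria met; inactive = mean below 40 and under half of replicates reaching 40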;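 note: inhibitors cause a drop in the FAM fluorescence signal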
Target sequence (Q92698 whole entry, looked up): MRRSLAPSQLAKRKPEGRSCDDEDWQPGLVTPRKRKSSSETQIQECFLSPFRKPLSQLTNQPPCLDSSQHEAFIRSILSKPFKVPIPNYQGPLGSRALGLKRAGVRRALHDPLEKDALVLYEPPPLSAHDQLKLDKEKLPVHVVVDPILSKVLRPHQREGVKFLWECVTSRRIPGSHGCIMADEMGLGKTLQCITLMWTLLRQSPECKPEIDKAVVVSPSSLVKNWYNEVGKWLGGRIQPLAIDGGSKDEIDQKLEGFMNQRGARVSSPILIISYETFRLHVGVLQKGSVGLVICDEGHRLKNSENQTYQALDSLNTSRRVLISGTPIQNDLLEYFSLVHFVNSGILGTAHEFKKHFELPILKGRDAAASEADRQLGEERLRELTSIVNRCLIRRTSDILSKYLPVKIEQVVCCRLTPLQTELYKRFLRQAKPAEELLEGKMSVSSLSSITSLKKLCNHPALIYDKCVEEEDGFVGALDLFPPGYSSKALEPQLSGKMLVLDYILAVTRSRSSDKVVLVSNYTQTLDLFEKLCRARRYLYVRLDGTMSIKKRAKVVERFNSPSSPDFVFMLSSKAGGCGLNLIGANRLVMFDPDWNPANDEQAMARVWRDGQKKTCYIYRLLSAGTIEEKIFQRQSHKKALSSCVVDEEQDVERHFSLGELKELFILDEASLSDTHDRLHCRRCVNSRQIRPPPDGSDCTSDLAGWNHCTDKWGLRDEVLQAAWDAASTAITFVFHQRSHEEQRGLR
EWS-Fli inh = EWS/Fli transcriptional activity inhibition. A673 NR0B1-luciferase reporter, viability-normalised. inhibition, % at 12.6 µM. AID 651661. 350,000 tested, 0.67% active;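 active = mean inhibition of at least 50% after viability correction, with every replicate also passing that limit; inconclusive = mean reaches 50% but only one of two replicates passes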;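 note: firefly luciferase signal divided by Alamar Blue viability fluorescence both relative to DMSO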
CFTR F508del cor = correctors of CFTR F508del function in bronchial epithelial cells; activity (quench increase), % at 7.58 µM; CFBE cells, YFP halide quenching; stimulated with forskolin plus potentiator P3; % fluorescence drop versus neutral controls; AID 720511; 350,000 tested, 0.36% active;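 active = mean added fluorescence quench of at least 8% versus neutral control, with both replicates also reaching 8%; inconclusive = only one of the mean or replicate conditions met; inactive = mean below 8% and not both replicates reaching 8%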;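 note: cells transiently co-express mutant CFTR-F508del with the halide-sensitive YFP; corrector assay measuring rescue of mutant channel to the surface after 24 h compound exposure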
LGR2 inh = inhibitors of bursicon-induced Drosophila LGR2 receptor cAMP signaling. HEK293 LGR2, CRE-luciferase, bursicon-stimulated, 4 h. inhibition, % at 9.99 µM. 380,000 tested, 0.35% active. AID 720647;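 active = drop in luminescence signal, shown as inhibition above about 50% in the replicate tests, limit read from the data, passing the limit was not always enough; inconclusive = probably only some replicates passing the limit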;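 note: agonist challenge used bursicon conditioned medium at about half maximal strength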
Of the large screens only hits and unclear results are named; the others gave an inactive call; ! = repeats disagree.

CC1=C(C(=O)NC2CCCCC2C)C2(CCC(C)CC2)OC1=O (stereo not drawn)	CFTR F508del cor 9.9
C/C=C/c1ccc([C@@H]2[C@H](CO)N(CC3CC3)[C@H]2CNC(=O)c2ccccc2)cc1	CFTR F508del cor 10.5
C[C@@H]1CCCCO[C@@H](CN(C)C(=O)Nc2ccccc2)[C@H](C)CN([C@@H](C)CO)C(=O)c2cc(NC(=O)Nc3ccc(F)cc3)ccc2O1	none
C[C@@H]1CCCCO[C@@H](CN(C)Cc2ccncc2)[C@H](C)CN([C@H](C)CO)C(=O)c2cc(NC(=O)Nc3ccc(C(F)(F)F)cc3)ccc2O1	none
CCCCCn1c(=O)[nH]c2cc(C(=O)NCCN3C(C)CCCC3C)ccc2c1=O (stereo not drawn)	none
Cc1cccc(OCC(=O)OC2CCN(C)CC2)c1	none (no result: INS-1E GSIS act, RAD52 anneal inh, EWS-Fli inh, CFTR F508del cor, LGR2 inh)
Cc1cc(Cl)cc(C)c1OCCn1ccnc1	CFTR F508del cor 13
O=Nc1c(O)c2ccccc2c2ccccc12	LGR2 inh 82
COc1ccc(CNC(=O)CN2C(=O)NC3(CCCCCC3)C2=O)cc1	INS-1E GSIS act 62
COc1cc(/C=C2\CC/C(=C\c3cc(OC)c(OC)c(OC)c3)C2=O)cc(OC)c1OC	none (no result: RAD54 branch)
CC(C)c1ccc(/C=C(\c2nc3ccccc3[nH]2)S(=O)(=O)c2ccccc2)cc1	LGR2 inh 59 (no result: RAD52 anneal inh, RAD54 branch, EWS-Fli inh, CFTR F508del cor)
Clc1ccc(OCCn2ccnc2)c(Cl)c1	INS-1E GSIS act 49 (no result: RAD52 anneal inh, EWS-Fli inh, CFTR F508del cor, LGR2 inh)
Cc1nc2c(c(N3CCOCC3)n1)OCC(=O)N2	INS-1E GSIS act 73 (no result: EWS-Fli inh, CFTR F508del cor)
Cn1c(-c2ccccc2)cc2onc(-c3ccccc3)c2c1=O	EWS-Fli inh 81, LGR2 inh 94
CCOC(=O)c1ccccc1NC(=O)COC(=O)CCCOc1ccccc1	INS-1E GSIS act 56 (no result: RAD54 branch)
C#Cc1cccc(-n2nnc(C(=O)OC)c2-c2ccccc2)c1	INS-1E GSIS act 40
COc1ccc(CN2CC3(CN(C(=O)Cc4ccccc4)C3)c3c([nH]c4cc(OC)ccc34)[C@H]2CO)cc1	none (no result: RAD54 branch)
Cc1ccc(Cl)cc1N1CCN(C(=O)c2cc3c(=O)[nH]c4ccccc4c3n2C)CC1	LGR2 inh 64 (no result: RAD52 anneal inh, RAD54 branch, EWS-Fli inh, CFTR F508del cor)
O=C(C1CC1)N1[C@H](CO)[C@H](c2ccccc2)C12CN(CCC(F)(F)F)C2	none (no result: RAD54 branch)
CN(Cc1ccn[nH]1)C(=O)C1CCC(=O)N(Cc2cccc(C(F)(F)F)c2)C1 (stereo not drawn)	none
Cc1ccc(S(=O)(=O)N2CCC(=O)N(C(COCc3ccc(C(F)(F)F)cc3)C(C)C)CC2)cc1 (stereo not drawn)	none (no result: INS-1E GSIS act, RAD52 anneal inh, EWS-Fli inh, CFTR F508del cor, LGR2 inh)
CCc1nc(N)nc2c1C(=O)CC(C)(C)C2	INS-1E GSIS act 70
COc1nc(Nc2nc3ccccc3c(=O)[nH]2)nc2ccc(C)cc12	LGR2 inh 52.4
Cc1ccc(SC(C)C(=O)NC(N)=O)c(C)c1 (stereo not drawn)	INS-1E GSIS act 41 (no result: RAD54 branch)
CCO[C@@H]1OC(C(=O)NCc2nc3ccccc3[nH]2)=C[C@H](C2CC2)[C@H]1CCCO	none
CCn1c(SCC(=O)Nc2cc(C)on2)nc2sc3c(c2c1=O)CCCC3	none (no result: LGR2 inh)
Cc1nn(-c2ccccc2)c2nc(C(F)F)cc(C(F)F)c12	INS-1E GSIS act 70
CCC(=O)N1CCN(c2nnc(-c3ccccc3)c3ccccc23)CC1	none
Cc1ccccc1N1CCN(C2CCCN(C(=O)c3cc[n+]([O-])cc3)C2)CC1 (stereo not drawn)	none
CCN1CCN(Cc2ccc(NC(=O)c3cc(NC(=O)c4nccnc4N)cc(OC)c3)cc2C(F)(F)F)CC1	none
CCOC(=O)c1cnc2ccc(Cl)cc2c1Nc1ccc(S(=O)(=O)Nc2ncccn2)cc1	INS-1E GSIS act 40 (no result: RAD52 anneal inh, EWS-Fli inh, CFTR F508del cor)
COc1ccc(-c2cc(CCCC(=O)NCCc3cc(OC)ccc3OC)no2)cc1	none (no result: RAD52 anneal inh, EWS-Fli inh, CFTR F508del cor)
C[C@H](CO)N1C[C@H](C)[C@H](CN(C)Cc2ccc(Oc3ccccc3)cc2)OCc2cnnn2CCCC1=O	none
CCOc1cc(N2CCOCC2)c(OCC)cc1NC(=O)COC(=O)c1ccc(Cl)cc1N	none (no result: INS-1E GSIS act)
O=C(C1CCC1)N1CC2(C1)[C@@H](c1ccccc1)[C@@H](CO)N2Cc1ccc(Cl)cc1	RAD52 anneal inh 67 (no result: RAD54 branch)
Nc1ncnc2c1nc(Sc1ccc(Cl)cc1)n2[C@@H]1O[C@@H]2COP(=O)(O)O[C@H]2[C@H]1O	INS-1E GSIS act 64.1
O=C1NN(c2ccccc2)C(=O)/C1=C/c1cccs1	none (no result: RAD54 branch)
COc1cc(/C=C2\COC/C(=C\c3cc(OC)c(OC)c(OC)c3)C2=O)cc(OC)c1OC	EWS-Fli inh 74 (no result: INS-1E GSIS act, RAD54 branch, LGR2 inh)
COc1ccc(-c2cc(C)no2)cc1S(=O)(=O)N(C)c1cccc(C)c1	none (no result: EWS-Fli inh)
Cc1cc(C)n(-c2ncnc3sc4c(c23)CCCC4)n1	none (no result: RAD54 branch)
O=C(c1cccnc1)N1CC(=O)N2[C@H](CO)[C@@H](c3ccc(C#CCC4CCCC4)cc3)[C@@H]2C1	none (no result: RAD54 branch)
CC(=O)Cn1c(=O)oc2ccccc21	none
COC1=CC(=O)C=C(OC)C1=O	EWS-Fli inh 63
COc1cc(C2=NOC(C(=O)Nc3cccnc3)C2)cc(OC)c1OC (stereo not drawn)	none (no result: LGR2 inh)
COc1cc(C2Oc3ccccc3C=C2[N+](=O)[O-])cc(OC)c1OC (stereo not drawn)	EWS-Fli inh 52.2
Cc1ccc(CNC(=O)c2cccc(OCc3c(C)noc3C)c2)cc1	none (no result: INS-1E GSIS act, RAD52 anneal inh, EWS-Fli inh, CFTR F508del cor, LGR2 inh)
COc1ccc(C(=O)Nc2ccc(N3CCN(c4ccc(OC)cc4)CC3)c(C#N)c2)cc1	none (no result: INS-1E GSIS act, RAD52 anneal inh, EWS-Fli inh, CFTR F508del cor, LGR2 inh)
CN(C)C(=O)c1cccc(-c2ccc([C@@H]3[C@H]4CN(C(=O)C5CC5)CC(=O)N4[C@H]3CO)cc2)c1	none (no result: RAD54 branch)
Nc1nc(=S)c2ncn(C3OC(CO)C(O)C3O)c2[nH]1 (stereo not drawn)	none
C[C@H](CO)N1C[C@H](C)[C@H](CN(C)Cc2ccc(C(F)(F)F)cc2)OCCCC[C@H](C)Oc2ccc(NC(=O)CCCN(C)C)cc2C1=O	EWS-Fli inh 68
CCC(C)c1ccccc1OCCn1ccnc1 (stereo not drawn)	INS-1E GSIS act 48 (no result: RAD52 anneal inh, RAD54 branch, EWS-Fli inh, CFTR F508del cor)
COc1ccc(-n2c3c(c(=O)[nH]c2=O)C(NS(=O)(=O)c2ccc(Cl)cc2)(C(F)(F)F)C(=O)N3)cc1 (stereo not drawn)	INS-1E GSIS act 55.0
COc1ccccc1CC(=O)Nc1cccc(F)c1	none (no result: RAD54 branch)
CN(C)CCNc1cccc2sc3ccc(O)cc3c(=O)c12	none (no result: INS-1E GSIS act, RAD54 branch)
O=C(/C=C/Nc1ccc(Br)cc1F)c1ccco1	EWS-Fli inh 73, LGR2 inh 89
CC(C)OP(=O)(OC(C)C)C(Nc1ccccn1)c1ccc(F)cc1 (stereo not drawn)	none (no result: RAD52 anneal inh, RAD54 branch, EWS-Fli inh, CFTR F508del cor)
CCN(CC)CCNc1cccc2sc3ccccc3c(=O)c12	RAD54 branch 90 (no result: INS-1E GSIS act, LGR2 inh)
Cc1ccc(-c2nnc(N3CCN(C(=O)CN4C(=O)c5ccccc5C4=O)CC3)c3ccccc23)cc1	INS-1E GSIS act 53 (no result: RAD52 anneal inh, EWS-Fli inh, CFTR F508del cor, LGR2 inh)
CCOc1ccc(N(C)S(=O)(=O)c2ccc(-c3cc(C)no3)s2)cc1	EWS-Fli inh 55
